Assay [1] in a line: qHTS assay to identify aromatase inhibitors - cell viability counter screen (AID 743084).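 Further: cells stimulated with testosterone during compound exposure; nearly all actives have a fitted effect of over 55% in size.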
The target of assay [2] is Aryl hydrocarbon receptor (Homo sapiens) (UniProt P35869). As to the kind of experiment: qHTS assay to identify small molecule that activate the aryl hydrocarbon receptor (AhR) signaling pathway (AID 743085). Further: nearly all actives have a fitted effect of over 15% in size. Further: potency means the concentration at half of the fitted maximal effect.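 On activation: HG2L7.5c1 human HepG2 liver cells with stably integrated DRE-driven firefly reporter; series mostly up to about 70 µM.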 The procedure, abridged:
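Compounds were tested in HepG2 hepatocellular carcinoma cells harbouring a stably integrated luciferase gene under control of 20 DREs. Increased reporter signal after 24 h treatment at 37C was taken as AhR activation.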
A general note: qHTS replaces the single test concentration by a dilution series.

Assay [3] in a line: qHTS assay to identify small molecule that activate the aryl hydrocarbon receptor (AhR) signaling pathway - cell viability counter screen (AID 743086).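 Further: HepG2 liver cells carrying the AhR DRE luciferase reporter; series mostly up to about 70 µM; nearly all actives have a fitted effect of over 45% in size.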 An outline of the steps: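 HepG2-AhR-luc (HG2L7.5c1) cells, 4000/well, treated 24 h at 37 C with compound; viability measured as CellTiter-Fluor fluorescence after 30 min in the same wells as the luciferase read.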
Assay [4] is described as follows: qHTS assay to identify small molecule antagonists of the peroxisome proliferator-activated receptor gamma (PPARg) signaling pathway - cell viability counter screen (AID 743194). Further: nearly all actives have a fitted effect of over 55% in size. Further: potency means the concentration at half of the fitted maximal effect. The following applies: Potency: co-treated with 50 nM rosiglitazone. The procedure, abridged: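 Cytotoxicity counter screen in PPARg-bla HEK293H cells, same wells as reporter assay. Compounds plus 50 nM rosiglitazone (final) for 17 h at 37 C, then viability read by CellTiter-Glo luminescence.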

The nature of assay [5]: qHTS assay for small molecule agonists of the antioxidant response element (ARE) signaling pathway (AID 743202; active means well fitted activation curve with a large enough effect in the signal ratio in the repeat runs, not every such curve was filed as active; the % refers to the signal ratio). The procedure, abridged: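 HepG2 ARE-bla cells; 16 h treatment at 37 C; FRET-based beta-lactamase fluorescence read after 2 h substrate incubation at room temperature.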
The nature of assay [6]: qHTS assay for small molecule agonists of the antioxidant response element (ARE) signaling pathway - cell viability counter screen (AID 743203; calls by dose curve; further: nearly all actives have a fitted effect of over 55% in size; further: potency means the concentration at half of the fitted maximal effect). The procedure, abridged: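 Viability counter screen: CellTiter-Glo luminescence, read after 30 min at room temperature, in ARE-bla HepG2 wells. Compound exposure lasted 16 h at 37C/5% CO2, following a 5 h pre-incubation of the cells after plating.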

The nature of assay [7]: qHTS assay for small molecule activators of the heat shock response signaling pathway - cell viability counter screen (AID 743209). Further: nearly all actives have a fitted effect of over 50% in size. An outline of the steps: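 Cytotoxicity counter screen run in the same wells as the heat-shock bla reporter assay: HeLa HSE-bla cells, 5 h compound exposure at 37 C, viability read by CellTiter-Glo luminescence.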
Assay [8] is described as follows: qHTS assay for small molecule activators of the heat shock response signaling pathway (AID 743210; active means well fitted activation curve with a large enough effect in the signal ratio in the repeat runs, with a control signal flat, not every such curve was filed as active; the % refers to the signal ratio;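 further: HeLa cells with beta-lactamase reporter driven by heat shock elements; series mostly up to about 63 µM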). An outline of the steps: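 Following overnight attachment, HSE-bla HeLa cells received test compounds for 5 h at 37 C; beta-lactamase activity was then detected via FRET substrate fluorescence.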
The nature of assay [9]: qHTS assay to identify small molecule agonists of the peroxisome proliferator-activated receptor delta (PPARd) signaling pathway - cell viability counter screen (AID 743211). Further: nearly all actives have a fitted effect of over 55% in size. Further: potency means the concentration at half of the fitted maximal effect. An outline of the steps: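 Counter screen for cytotoxicity run in parallel with the PPARd reporter screen. Beta-lactamase reporter HEK293H cells exposed to compounds 17 h; ATP-based CellTiter-Glo luminescence quantified viability.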

The nature of assay [10]: qHTS assay to identify small molecule antagonists of the peroxisome proliferator-activated receptor delta (PPARd) signaling pathway - cell viability counter screen (AID 743213). Further: nearly all actives have a fitted effect of over 50% in size. The procedure, abridged: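 Luminescence from CellTiter-Glo, added after the bla read and incubated 30 min at room temperature, gives viability of HEK293H PPARd-bla cells exposed to compounds for 17 h at 37 C with 300 nM L165041.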

The target of assay [11] is Bile acid receptor (Homo sapiens) (UniProt Q96RI1). As to the kind of experiment: qHTS assay to identify small molecule antagonists of the farnesoid-X-receptor (FXR) signaling pathway (AID 743217; active means well fitted inhibition curve with a large enough effect in the signal ratio in the repeat runs, not every such curve was filed as active; the % refers to the signal ratio). An outline of the steps:
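Antagonist mode: chenodeoxycholic acid at 50 uM final stimulates a UAS-driven beta-lactamase reporter in HEK 293T FXR-bla cells during 16 h, 37C compound exposure. Read-out is FRET substrate fluorescence after 2 h at room temperature.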

The target is the same in assay [12]. As to the kind of experiment: qHTS assay to identify small molecule agonists of the farnesoid-X-receptor (FXR) signaling pathway (AID 743220; active means well fitted activation curve with a large enough effect in the signal ratio in the repeat runs, not every such curve was filed as active; the % refers to the signal ratio). The procedure, abridged:
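FXR-UAS-bla HEK 293T cells carrying a UAS-driven beta-lactamase reporter were plated for 5 h at 37C/5% CO2, then exposed to DMSO-dissolved Tox21 10K compounds for 16 h at 37C. A LiveBLAzer B/G FRET substrate was loaded for 2 h at room temperature before fluorescence reading.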

The nature of assay [13]: qHTS assay to identify small molecule antagonists of the farnesoid-X-receptor (FXR) signaling pathway - cell viability counter screen (AID 743221; active means well fitted cell-killing curve with a large enough effect in the repeat runs, not every such curve was filed as active; further: nearly all actives have a fitted effect of over 50% in size). An outline of the steps: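 Multiplexed counter screen: viability of FXR-bla HEK 293T cells under agonist stimulation by chenodeoxycholic acid (50 uM, final) and test compound for 16 h at 37 C, measured by CellTiter-Glo luminescence in the reporter wells.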

Assay [14] concerns the target Vitamin D3 receptor (Homo sapiens) (UniProt P11473). As to the kind of experiment: qHTS assay to identify small molecule agonists of the vitamin D receptor (VDR) signaling pathway (AID 743222; calls by dose curve). The procedure, abridged:
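Agonist mode, beta-lactamase reporter: fluorescence from LiveBLAzer B/G FRET substrate (2 h, room temperature) read after 16 h compound treatment at 37 C of VDR-bla cells, which were pre-incubated 4 h after seeding.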

Assay [15] has as its target Peroxisome proliferator-activated receptor gamma (Homo sapiens) (UniProt P37231). The assay can be described thus: qHTS assay to identify small molecule agonists of the peroxisome proliferator-activated receptor gamma (PPARg) signaling pathway (AID 743094; active means well fitted activation curve with a large enough effect in the signal ratio in the repeat runs, not every such curve was filed as active; the % refers to the signal ratio). The procedure, abridged: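 Agonist activity was taken from a beta-lactamase reporter (FRET substrate, 1 h at room temperature) in HEK293H cells carrying a PPARg UAS-bla construct. Compounds in DMSO were incubated 17 h at 37C after a 5 h cell pre-incubation.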

For assay [16] the target is unchanged. As to the kind of experiment: qHTS assay to identify small molecule antagonists of the peroxisome proliferator-activated receptor gamma (PPARg) signaling pathway (AID 743191; calls by dose curve; further: series mostly up to about 63 µM; nearly all actives have a fitted effect of over 30% in size). The procedure, abridged: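 GeneBLAzer PPARg UAS-bla HEK293H cells, 5 h post-plating, exposed to compounds 17 h at 37C. LiveBLAzer B/G FRET substrate added for 1 h at room temperature; beta-lactamase reporter read by fluorescence intensity.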

Assay [17] concerns the target Peroxisome proliferator-activated receptor delta (Homo sapiens) (UniProt Q03181). As to the kind of experiment: qHTS assay to identify small molecule agonists of the peroxisome proliferator-activated receptor delta (PPARd) signaling pathway (AID 743212; calls by dose curve). An outline of the steps: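 Tox21 library screened in GeneBLAzer PPARd UAS-bla HEK293H cells. After compound treatment at 37 C, a FRET-based beta-lactamase substrate was applied for 2 h and fluorescence recorded.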

Assay [18] shares this target. As to the kind of experiment: qHTS assay to identify small molecule antagonists of the peroxisome proliferator-activated receptor delta (PPARd) signaling pathway (AID 743215; active means well fitted inhibition curve with a large enough effect in the signal ratio in the repeat runs, not every such curve was filed as active; the % refers to the signal ratio;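 further: cells stimulated with agonist L165041 at 300 nM final during compound exposure; series mostly up to about 62 µM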). The procedure, abridged:
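Agonist L165041 (300 nM final) added with compound to PPARd-bla HEK293H UAS-bla reporter cells; 17 h incubation at 37 C. Read-out: LiveBLAzer FRET substrate, 2 h at room temperature, fluorescence intensity.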

A short description of assay [19]: qHTS assay to identify small molecule agonists of the farnesoid-X-receptor (FXR) signaling pathway - cell viability counter screen (AID 743218). Further: nearly all actives have a fitted effect of over 45% in size. Further: potency means the concentration at half of the fitted maximal effect. The procedure, abridged: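 Viability counter screen in the same wells: CellTiter-Glo luminescence, 30 min room-temperature incubation, measured after the beta-lactamase read. Cells were GeneBLAzer FXR-UAS-bla HEK 293T, compound-treated 16 h at 37C.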

Assay [20] deals with Vitamin D3 receptor (Homo sapiens) (UniProt P11473). As to the kind of experiment: qHTS assay to identify small molecule antagonists of the vitamin D receptor (VDR) signaling pathway (AID 743223; active means well fitted inhibition curve with a large enough effect in the signal ratio in the repeat runs, not every such curve was filed as active; the % refers to the signal ratio). An outline of the steps:
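Cells carrying a VDR-driven beta-lactamase reporter (VDR-bla) were co-treated with compound and 3 nM final 1alpha,25-dihydroxyvitamin D3 for 16 h at 37C; reporter activity was measured as FRET substrate fluorescence after 2 h at room temperature.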

The source of these data is PubChem BioAssay (Tox21).

Values joined by “and” are separate entries in the source; they are usually repeats but may differ in a detail not shown here. Equal values may be shown once. Inconclusive results are not listed. A structure can be active in one record and inactive in another. Active and inactive are the calls of the source. Unless noted, the call rests on the fitted dose curve; in most records, active means well fitted curve in the direction sought with a large enough effect in the repeat runs; inconclusive means weak or mixed curves; inactive means no such curve, though single readings can be large; an effect the other way counts as inactive or inconclusive.

Chain of Aryl hydrocarbon receptor (Homo sapiens) (P35869 whole entry, looked up): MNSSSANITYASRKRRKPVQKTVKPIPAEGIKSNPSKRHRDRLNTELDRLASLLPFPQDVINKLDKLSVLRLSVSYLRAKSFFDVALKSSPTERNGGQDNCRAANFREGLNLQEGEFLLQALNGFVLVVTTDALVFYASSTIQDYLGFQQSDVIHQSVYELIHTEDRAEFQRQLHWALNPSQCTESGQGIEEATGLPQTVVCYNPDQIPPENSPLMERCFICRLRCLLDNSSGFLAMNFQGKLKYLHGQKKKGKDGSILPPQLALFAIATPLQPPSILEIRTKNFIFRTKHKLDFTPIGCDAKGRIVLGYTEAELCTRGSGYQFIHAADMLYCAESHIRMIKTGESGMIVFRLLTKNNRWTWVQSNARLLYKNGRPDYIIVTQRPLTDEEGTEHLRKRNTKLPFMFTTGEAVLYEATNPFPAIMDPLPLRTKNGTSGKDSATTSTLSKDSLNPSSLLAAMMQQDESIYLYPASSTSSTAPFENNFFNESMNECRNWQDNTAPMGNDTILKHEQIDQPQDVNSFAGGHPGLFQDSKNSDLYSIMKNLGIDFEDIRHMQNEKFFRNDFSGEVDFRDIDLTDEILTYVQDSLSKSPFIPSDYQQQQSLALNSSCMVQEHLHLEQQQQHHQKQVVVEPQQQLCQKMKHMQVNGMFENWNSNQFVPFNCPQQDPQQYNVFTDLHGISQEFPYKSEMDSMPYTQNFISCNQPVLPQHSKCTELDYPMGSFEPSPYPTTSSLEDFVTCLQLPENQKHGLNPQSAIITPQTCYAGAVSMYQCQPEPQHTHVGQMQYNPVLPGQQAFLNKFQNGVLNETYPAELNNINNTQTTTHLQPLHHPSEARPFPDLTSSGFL
Chain of Peroxisome proliferator-activated receptor gamma (Homo sapiens) (P37231 whole entry, looked up): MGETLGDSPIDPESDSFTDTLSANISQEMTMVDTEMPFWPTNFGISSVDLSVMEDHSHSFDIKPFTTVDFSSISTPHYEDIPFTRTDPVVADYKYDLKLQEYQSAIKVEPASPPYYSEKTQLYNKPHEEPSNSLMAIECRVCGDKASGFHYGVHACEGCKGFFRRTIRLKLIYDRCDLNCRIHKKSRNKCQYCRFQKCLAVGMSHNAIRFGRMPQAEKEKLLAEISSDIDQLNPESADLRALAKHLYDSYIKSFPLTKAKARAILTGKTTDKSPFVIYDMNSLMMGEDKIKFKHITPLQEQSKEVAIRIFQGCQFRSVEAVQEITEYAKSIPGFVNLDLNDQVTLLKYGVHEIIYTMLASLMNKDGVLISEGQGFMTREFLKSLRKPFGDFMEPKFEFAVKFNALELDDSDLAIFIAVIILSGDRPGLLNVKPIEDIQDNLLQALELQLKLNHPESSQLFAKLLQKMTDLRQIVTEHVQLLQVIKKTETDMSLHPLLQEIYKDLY
Chain of Peroxisome proliferator-activated receptor delta (Homo sapiens) (Q03181 whole entry, looked up): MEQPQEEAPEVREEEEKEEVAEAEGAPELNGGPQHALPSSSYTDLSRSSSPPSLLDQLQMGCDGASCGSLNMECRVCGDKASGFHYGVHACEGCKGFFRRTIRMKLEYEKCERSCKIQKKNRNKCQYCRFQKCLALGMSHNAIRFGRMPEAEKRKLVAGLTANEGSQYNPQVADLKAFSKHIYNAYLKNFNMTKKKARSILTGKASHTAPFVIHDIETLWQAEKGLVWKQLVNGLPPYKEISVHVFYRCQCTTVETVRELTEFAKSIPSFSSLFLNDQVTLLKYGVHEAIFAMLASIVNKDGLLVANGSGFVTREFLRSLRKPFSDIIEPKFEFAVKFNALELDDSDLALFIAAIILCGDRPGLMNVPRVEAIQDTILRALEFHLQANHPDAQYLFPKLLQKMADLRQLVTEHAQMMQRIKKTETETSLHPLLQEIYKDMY
Chain of Bile acid receptor (Homo sapiens) (Q96RI1 whole entry, looked up): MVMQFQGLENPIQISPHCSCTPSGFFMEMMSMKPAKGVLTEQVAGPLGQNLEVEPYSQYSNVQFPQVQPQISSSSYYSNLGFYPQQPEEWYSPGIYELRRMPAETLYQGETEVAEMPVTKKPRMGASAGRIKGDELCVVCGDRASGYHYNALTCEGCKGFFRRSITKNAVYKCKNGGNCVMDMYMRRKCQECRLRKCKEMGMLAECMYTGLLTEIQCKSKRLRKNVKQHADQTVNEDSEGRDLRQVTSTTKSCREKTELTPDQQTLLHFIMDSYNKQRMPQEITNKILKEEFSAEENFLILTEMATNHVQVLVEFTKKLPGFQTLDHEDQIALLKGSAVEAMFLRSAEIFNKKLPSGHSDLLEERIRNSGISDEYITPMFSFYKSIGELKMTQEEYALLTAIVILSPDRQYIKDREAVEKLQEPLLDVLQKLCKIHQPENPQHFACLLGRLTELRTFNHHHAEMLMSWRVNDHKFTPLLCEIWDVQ
Chain of Vitamin D3 receptor (Homo sapiens) (P11473 whole entry, looked up): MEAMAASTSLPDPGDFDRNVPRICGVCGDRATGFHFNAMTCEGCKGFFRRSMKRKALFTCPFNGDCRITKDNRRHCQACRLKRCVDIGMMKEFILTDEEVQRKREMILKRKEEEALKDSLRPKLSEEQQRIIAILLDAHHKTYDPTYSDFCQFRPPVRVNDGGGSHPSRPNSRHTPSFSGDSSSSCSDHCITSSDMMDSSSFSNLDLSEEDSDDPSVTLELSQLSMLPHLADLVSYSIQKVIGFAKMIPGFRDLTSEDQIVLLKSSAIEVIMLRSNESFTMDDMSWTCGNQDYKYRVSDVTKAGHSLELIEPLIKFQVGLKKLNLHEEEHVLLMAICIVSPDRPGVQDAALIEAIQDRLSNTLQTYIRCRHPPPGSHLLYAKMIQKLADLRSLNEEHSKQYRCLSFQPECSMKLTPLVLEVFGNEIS

In the case of `C=CC(=O)OC`, the Potency entry in assay [1], in assay [2], in assay [3], in assay [4], in [5] and in assay [6] was “inactive” in each case. Besides, the Potency result in [7], in assay [9], in assay [10], in assay [11] and in assay [13] was “inactive” in each case. Besides, the result in assay [8], in assay [12] and in assay [14] was inactive.
For the compound `C=CCCl`, the Potency entry in assay [1], in [2], in assay [15], in [16], in assay [4] and in assay [5] was “inactive” each time. Moreover, the Potency result in assay [6], in assay [7], in assay [9], in assay [10], in assay [18] and in assay [13] was “inactive” in each case. Also, the call in assay [8], in [17] and in assay [14] was inactive.
For the compound `O=C(Nc1ccccc1)Nc1cnns1`, the Potency entry in assay [1], in assay [15], in assay [16], in [4], in assay [6] and in [7] was “inactive” throughout. The Potency result in assay [9], in assay [10], in [18] and in [11] was “inactive” in each case. Besides, the Potency in assay [2] was 15.3 µM (active). For the same compound, the outcome in assay [8], in assay [17], in [12] and in assay [14] was inactive.
Consider `C[N+](C)(C)CCCl`, for which the Potency result in [1], in assay [2], in [3], in assay [4], in [5] and in assay [6] was “inactive” throughout. Moreover, the Potency result in assay [7], in assay [9], in assay [10], in assay [18], in assay [19] and in assay [13] was “inactive” in each case. In addition, the outcome in assay [8], in assay [17] and in assay [20] was inactive.
In the case of `CC/C(=N\OC/C=C/Cl)C1=C(O)CC(C2CCOCC2)CC1=O` (stereo unspecified), the Potency entry in [1], in assay [2], in assay [15], in assay [4], in assay [6] and in [7] was “inactive” in each case. For the same compound, the Potency result in assay [9], in assay [10], in assay [18], in assay [19] and in [13] was “inactive” throughout. In addition, the result in assay [8] and in assay [14] was inactive.
In the case of `OC(c1ccc(Cl)cc1)(c1ccc(Cl)cc1)c1cccnc1`, the Potency entry in [1], in assay [2], in [3], in assay [7], in [10] and in [18] was “inactive” throughout. Also, the Potency result in assay [19] and in [13] was “inactive” in each case. For the same compound, the Potency is 61.1 µM (active) in assay [6] and 54.9 µM (active) in assay [9]. In addition, the outcome in [17], in [12], in [14] and in [20] was inactive.
With `COC(=O)C(Br)CBr` (stereo unspecified), the Potency result in assay [1], in [2], in assay [3], in assay [6], in assay [7] and in [9] was “inactive” in each case. The Potency result in assay [10], in assay [18], in assay [19] and in assay [13] was “inactive” in each case. Moreover, the call in assay [8], in [17] and in assay [14] was inactive.
`O=C(O)c1ccccc1C(=O)Nc1cccc2ccccc12`: the Potency result in assay [1], in assay [15], in assay [16], in [4], in assay [6] and in assay [7] was “inactive” throughout. Further, the Potency result in [9], in assay [10], in [18], in assay [11], in assay [19] and in assay [13] was “inactive” each time. Moreover, the Potency in assay [2] is 13.7 µM (active). The compound was classed as inactive in assay [8], in assay [17], in assay [12], in assay [14] and in [20].
Regarding `CC1(C)[C@H](C=C(Cl)Cl)[C@@H]1C(=O)O[C@@H](C#N)c1cccc(Oc2ccccc2)c1`, the Potency entry in assay [1], in assay [2], in [3], in assay [4], in assay [6] and in assay [7] was “inactive” throughout. For the same compound, the Potency result in assay [9], in assay [10], in assay [19] and in assay [13] was “inactive” throughout. Besides, in assay [14], the call was inactive.
As for `Clc1cccc2ccccc12`, the Potency result in assay [1], in [2], in assay [3], in assay [4], in assay [6] and in assay [7] was “inactive” each time. Moreover, the Potency entry in [9], in [10], in assay [18], in assay [19] and in assay [13] was “inactive” in each case. Moreover, the outcome in [8], in assay [17] and in assay [14] was inactive.
As to `C(=NC1CCCCC1)=NC1CCCCC1`, the Potency result in assay [1], in assay [2], in assay [3], in [7], in assay [10] and in [13] was “inactive” throughout. Also, the Potency was 4.93 µM (active) and 3.47 µM (active) in assay [4]; 3.08 µM (active) and 3.06 µM (active) in assay [6]; “inactive and 21.9 µM (active)” in assay [9]; 11 µM (active) in [19]. Further, the compound was called inactive in [8], in [17], in [12] and in [14].
